Screens: PubChem, several laboratories
E coli growth-1: bacterial growth inhibition, counter-screen for AddAB inhibitors | E. coli V3065 growth, OD600 absorbance, 18 h | inhibition, % at 11.9 µM | hit rate 0.27% among 330,000;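 active = inhibition above the campaign's mean inhibition across all tested compounds plus 3 SD, cut at about 9.9% in these data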;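 note: uninfected addAB+ strain grown without phage in ampicillin broth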
phage Ecoli inh: E. coli growth loss with phage present. growth absorbance. inhibition, % at 11.9 µM. hit rate 0.26% among 360,000; in the data active = inhibition above about 11%
E coli growth-2: inhibitors of Escherichia coli growth. OD600 absorbance (concentration not given with the values). OD600, 23 h; stronger effect = lower value. hit rate 0.21% among 330,000;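 active = OD600 absorbance below the run mean of sample wells minus 3.6 SD, in any replicate, cut at about 0.56 in these data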
Tat export inh: E. coli Tat transport inhibition. E. coli MC4100 TorA-mCherry Tat export, fluorescence. inhibition, % at 10 µM. hit rate 0.036% among 340,000. AID 488895;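 active = mean replicate inhibition at least 50% and at least half of replicates individually reaching 50%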;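 note: exported cargo escapes ClpAP degradation while cytoplasmic cargo is degraded and loses fluorescence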
AddAB inh: less growth of phage-infected E. coli with AddAB. inhibition, % at 11.9 µM. hit rate 0.29% among 330,000. AID 435030. E. coli expressing H. pylori AddAB, absorbance growth; in the data active = inhibition above about 12%
Hits are given with their value; n = inactive; x = no result shown. A selection: hits, their analogues and other compounds. The true share with any hit is near 0.51%.

SMILES | E coli growth-1 | phage Ecoli inh | E coli growth-2 | Tat export inh | AddAB inh
NC(=O)NN=Cc1ccc(-c2ccc([N+](=O)[O-])cc2)o1 | x | x | n | x | x
Oc1ccccc1Nc1nc(NCc2ccco2)c2ccccc2n1 | n | n | x | n | n
CCCC(CN1CCCC1CN1C(N)=NCC1Cc1ccccc1)N1CC(Cc2ccccc2)N(CCc2ccc(Cl)c(Cl)c2)C1=N (centres undefined) | x | x | 0.0615 | x | x
CCOc1ccc2[nH]c3c(NCCC(C)C)ncnc3c2c1 | x | n | 0.5 | n | x
O=[N+]([O-])c1ccc(C=NNC(=S)Nc2ccccc2C(F)(F)F)o1 | x | x | 0.49 | x | x
O=C(CSc1nnc(-c2ccccc2)n1-c1ccc(Cl)cc1)N/N=C/c1ccco1 | 11 | n | x | n | n
CON=C(C(=O)NC1C(=O)N2C(C(=O)O)=C(COC(C)=O)CSC12)c1csc(N)n1 (centres undefined) | x | x | 0.063 | x | x
O=C(C=Cc1ccccc1O)c1ccccc1O | x | n | n | n | x
Cc1nnc(NC(=O)CSc2ccc(-c3ccccn3)nn2)s1 | 9.9 | x | n | x | n
C/C(=N\OCc1nc2ccccc2c(=O)n1/N=C/c1cc(C)cc([N+](=O)[O-])c1O)c1ccccc1 | n | n | x | n | n
CC(C)(C)OC(=O)CC1CC=CCC(CC(=O)NC(CO)Cc2ccccc2)C(=O)NCCOC1=O (centres undefined) | x | x | n | x | x
CSCCC(NC(=O)NCc1ccc(F)cc1)C(=O)O (centres undefined) | x | x | n | x | x
COc1ccc(/C=N/Nc2ncnc(Cl)c2N)cc1OC | n | n | x | n | n
CC1COC(=O)C(NC(=O)OCC2c3ccccc3-c3ccccc32)CC=CCC(CC(=O)N(CCO)Cc2ccccc2)C(=O)N1 (centres undefined) | x | x | n | x | x
CCCOc1ccc(/C=N/NC(=S)Nc2ccccc2[N+](=O)[O-])c(O)c1 | 11 | n | x | x | n
Cc1cccc(Nc2nc(NCc3ccco3)c3ccccc3n2)c1 | n | n | 0.43 | n | n
CN(C)C1CCN(Cc2cc(COCc3ccccc3)c3cccnc3c2O)C1 (centres undefined) | 10 | x | x | n | n
O=C(Cc1ccccc1)NNC(=S)NC(=O)c1cccs1 | n | n | 0.45 | x | n
CCN1C(=O)C2C(c3ccc(Cl)cc3)N3C(=O)CN(CCOC)C(=O)[C@@]3(C)C2C1=O (some centres undefined) | x | x | n | x | x
O=C1Nc2ccc(Br)cc2C12NNc1ccccc1O2 (centres undefined) | n | n | 0.432 | n | n
Nc1nnc(CC(=O)NN=Cc2ccc(-c3ccccc3Cl)o2)s1 | x | x | n | x | x
CN1CCN(N=Cc2c3ccccc3c(Cl)c3ccccc23)CC1 | x | x | n | x | x
N#CCC(=O)NN=Cc1ccc(OS(=O)(=O)c2ccccc2)cc1 | x | x | n | x | x
CCCC(c1nnnn1CS(=O)(=O)c1ccc(C)cc1)N1CCN(c2ccccc2)CC1 (centres undefined) | n | n | n | n | n
CC(=NNS(=O)(=O)c1ccc(C)cc1)c1ccc(NC(=O)C(F)(F)F)cc1 | x | x | n | x | x
SMILES | E coli growth-1 | phage Ecoli inh | E coli growth-2 | Tat export inh | AddAB inh
COc1cc(C=NNc2ccc(Cl)c(C(=O)O)c2)ccc1OC(=O)c1cccs1 | x | x | n | x | x
CCCCN1C(=N)N([C@@H](CN2CCC[C@H]2CN2C(N)=NC[C@@H]2Cc2ccccc2)C(C)C)C[C@H]1Cc1ccccc1 | n | n | x | n | n
CC(=NNC(=O)C1COc2ccccc2O1)c1ccccn1 (centres undefined) | x | x | n | x | x
O=C(CCC(=O)Nc1ccc(Cl)cc1Cl)NN=Cc1ccc([N+](=O)[O-])o1 | x | x | 0.41 | x | x
O=c1[nH]c(=O)n(C2CC(O)C(CO)O2)cc1Br (centres undefined) | x | n | x | n | x
CC(=NNC(=O)C(N)=O)c1ccc(OC(F)F)cc1 | x | x | n | x | x
CN(C)N=C/C=C1\CC/C(=C\c2ccc(F)c(F)c2)C1=O | x | x | n | x | x
Cc1cc(O)c2c(c1O)C(=O)[C@]13C(=C2O)C(=O)[C@@H]2[C@@H](O)[C@H]1[C@@H]1[C@H](O)[C@H]3C(=O)C3=C(O)c4c(O)cc(C)c(O)c4C(=O)[C@]312 | 9.9 | x | n | n | n
O=C(CNc1n[nH]c(=O)[nH]c1=O)NN=C/C=C/c1ccccc1 | x | x | n | x | x
COc1ccc(C(=O)N2CCOC2CNC(=O)C(=O)NCc2ccc3c(c2)OCO3)cc1 (centres undefined) | n | n | 0.51 | n | n
CC(=O)Nc1ccc(C(=O)CCl)cc1 | n | n | 0.415 | n | n
Cc1cc(Nc2cccc(Cl)c2)nc(NCc2ccccc2)n1 | n | n | 0.46 | n | n
O=C(NN=Cc1ccc([N+](=O)[O-])o1)c1ccc(O)cc1 | x | x | 0.41 | x | x
O=[N+]([O-])c1nn(-c2ccc3c(c2)OCCO3)n(O)c1=NCCCO | 14 | n | n | n | n
O=C1C2C3C=CC(C4CC34)C2C(=O)N1N=Cc1ccc([N+](=O)[O-])o1 (centres undefined) | x | x | 0.5 | x | x
CCCCCCCOC(=O)C[N+](C)(C)CCOC1CC2CCC1(C)C2(C)C (centres undefined) | x | n | 0.32 | n | x
c1ccc(-n2ncc3c(N4CCC5(CC4)OCCO5)ncnc32)cc1 | n | n | n | n | n
CN1CCN(C(=O)/C=C/c2ccccc2)CC1 | n | n | n | n | n
CCOC(=O)N1CCN(C(=O)c2cn(CC)c3cc(N4CCN(C)CC4)c(F)cc3c2=O)CC1 | 100 | x | x | x | 101
CCCCCOc1ccc(Br)cc1CSC(=N)N | x | n | 0.48 | n | x
Cc1cc(C)c(S(=O)(=O)/N=C2/C=C(Sc3ncn[nH]3)C(=O)c3ccccc32)cc1C | n | 11 | x | n | n
CC(=O)N(C)Cc1ccc(C(=O)CCl)cc1 | n | n | n | n | n
CCOc1ccc(C2Nc3cccc4cccc(c34)N2)cc1OC | n | n | 0.555 | n | n
Cc1cccc(N2C(=O)CS/C2=N\NC(=O)c2ccc(Br)cc2)c1C | 13 | n | x | n | n
COc1ccccc1NC(=O)CSc1ccc(-c2ccccn2)nn1 | n | 12 | n | n | n
C=CCn1c(=C(C#N)C(=O)NCCN2CCOCC2)sc(=Cc2ccsc2)c1=O | x | x | n | x | x
CC(=NNC(=O)c1ccccc1Cl)c1ccccn1 | x | x | n | x | x
